A word on the AC50: it is the concentration at which the activity in the assay is half-maximal.

The values below come from PubChem BioAssay (EPA / NIEHS).

The structures appear in SMILES notation. Where a structure was tested more than once in an assay, its records may differ in their call. Active and inactive are the calls of the source. How the source made its calls: active means hit-call score of the fitted dose curve at least 0.9, where 1 is the maximum; inactive means score below 0.9.

The subject of this assay is SRD5A2 (gene 6716). The assay can be described thus: CCTE_Deisenroth_5AR_NBTE_ratio: CCTE's 5alpha-reductase NanoBRET Target Engagement Assay - Ratio, Deisenroth Lab (AID 2284322). To be noted: actives raise or lower the signal. Here is the method:
CCTE_Deisenroth_5AR NBTE (5alpha-reductase NanoBRET Target Engagement Assay) is a cell-based, single-readout assay that uses HEK293T, a human kidney cell line, with measurements taken at 5 hours after chemical dosing in a 384 well plate. This assay includes a primary and secondary screen as well as an autofluorscence screen.CCTE_Deisenroth_5AR NBTE_ratio is one of four assay components calculated from the CCTE_Deisenroth_5AR NBTE assay. It is designed to measure the ratio of target acceptor fluorophore resonance to donor bioluminescent signals.Data from the assay component CCTE_Deisenroth_5AR NBTE_ratio was analyzed into 1 assay endpoint. This assay endpoint, CCTE_Deisenroth_5AR NBTE_ratio, was analyzed with bidirectional fitting relative to DMSO as the negative control and baseline of activity. Using a type of inducible reporter, gain or loss-of-signal activity can be used to understand changes in 5alpha-reductase catalytic function. Furthermore, this assay endpoint can be referred to as a primary readout. To generalize the intended target to other relatable targets, this assay endpoint is annotated to the misc protein intended target family, where the subfamily is 5-alpha reductase.
For transient expression of the SRD5A2-NanoLuc fusion protein, HEK293T cells are reverse transfected with pNLF1-C-SRD5A2 expression vector and incubated for 20 hours to facilitate fusion protein expression. For assay setup, 384-well non-binding surface (NBS) microplates are pre-dispensed with test chemical across an 8-point concentration series (10 nM - 29.9 uM) with two technical replicates per run. Cell suspensions are dispensed into the microplates and incubated with test chemical for a duration of three hours. Following pre-incubation with test chemical, the testosterone tracer is dispensed into each well and incubated an additional two hours. The total incubation period with test chemical is five hours, with testosterone tracer added the final two hours to reach target engagement equilibrium. For the NanoBRET endpoint measurements, a solution of Nano-Glo substrate and extracellular NanoLuc inhibitor solution is added to each test well and immediately scanned on a plate reader configured with multichromatic emission settings for donor luminescence ([…]) and acceptor fluorescence ([…]). DMSO solvent controls are included as baseline control. Plate-matched samples are run with mock tracer conditions or testosterone tracer to discriminate any potential non-specific substrate interference.
With `O=c1c(-c2ccc(O)cc2)coc2cc(O)cc(O)c12`, the outcome was inactive.

Take `CCN(Cc1cccc(S(=O)(=O)O)c1)c1ccc(C(=C2C=CC(=[N+](CC)Cc3cccc(S(=O)(=O)O)c3)C=C2)c2ccccc2S(=O)(=O)[O-])cc1`: the AC50 is 2.9 µM (active).

As for `NCc1cccc(C2CCN(C(=O)c3ccc(C#Cc4ccccc4F)o3)CC2)c1`, the result was inactive.

As for `CCN(CC)C(=O)c1cc(S(=O)(=O)Cc2ccccc2)c(N2CCC(c3ccccc3)CC2)cc1N(CC)CCN(C)C`, the AC50 was 17.3 µM (active) and the result was inactive.

As for `CN(C[C@@H](CC[N+]12CCC(C3CCCCC3)(CC1)CC2)c1ccc(Cl)c(Cl)c1)C(=O)c1cc(C(F)(F)F)cc(C(F)(F)F)c1`, the AC50 was 76 µM (active).

As to `CN(C)c1ccc(C(=C2C=CC(=[N+](C)C)C=C2)c2ccc(N(C)C)cc2)cc1`, the AC50 was 0.593 µM (active).

For `O=c1[nH]sc2ccccc12`, the AC50 is 75 µM (active).

Take `CCCCCCCCOC(=O)c1cc(O)c(O)c(O)c1`: the AC50 was 1.59 µM (active).

On to `O=C(O)Cc1cc(I)c(Oc2ccc(O)c(I)c2)c(I)c1`, for which the concentration at half-maximal activity (AC50) was 77.3 µM (active).

Take `CN1C(=O)CC[C@H]1c1cccnc1`: the result was inactive.

Regarding `CN1C(=O)N(c2ccccc2Br)Cc2cnc(Nc3ccc4c(c3)OCC(CO)O4)nc21` (stereo not given), the result was inactive.

With `COc1cc(C(=O)NC2CCN(C)CC2)ccc1Nc1ncc2c(n1)N(C1CCCC1)CC(F)(F)C(=O)N2C`, the outcome was inactive.

Consider `CCCCCCCCCCCO`, for which the outcome was inactive.

For the molecule `CO[C@H]1/C=C/O[C@@]2(C)Oc3c(C)c(O)c4c(O)c(c(/C=N/N5CCN(C)CC5)c(O)c4c3C2=O)NC(=O)/C(C)=C\C=C\[C@H](C)[C@H](O)[C@@H](C)[C@@H](O)[C@@H](C)[C@H](OC(C)=O)[C@@H]1C`, the AC50 is 54.3 µM (active).
